# Data from the supplement of paper PMC8728848.
# The full list was thinned out, with the strongest signals kept by preference.
# Key:
# Test in all cases: glycan array binding signal (z-score within array); higher = stronger binding
# Conditions in all cases: glycan notation: IUPAC condensed, linker removed; mutation: R343A
# [1] = biological target: Fuc(a1-2)Gal(b1-3)GalNAc(b1-3)Gal(a1-4)Gal(b1-4)Glc
# How it was run: (§1)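 From the Consortium for Functional Glycomics database, 3228 arrays were curated, keeping only those whose protein sequence was available. Binding is given as a within-array Z-score averaged across arrays sharing a protein sequence and across linkers. Negative Z-scores can be read as non-binding.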
# [2] = biological target: Fuc(a1-2)Gal(b1-3)GlcNAc(b1-3)Gal(b1-4)Glc
# How it was run: as §1
# [3] = biological target: Fuc(a1-2)Gal(b1-4)GlcNAc
# How it was run: as §1
# [4] = biological target: Fuc(a1-4)GlcNAc
# How it was run: as §1
# [5] = biological target: Gal(a1-3)GalNAc
# How it was run: as §1
# [6] = biological target: Gal(b1-3)Gal
# How it was run: as §1
# [7] = biological target: Gal(b1-3)GlcNAc(b1-3)Gal(b1-4)Glc
# How it was run: as §1
# [8] = biological target: Gal(b1-4)GalNAc(a1-3)[Fuc(a1-2)]Gal(b1-4)GlcNAc
# How it was run: as §1
# [9] = biological target: Gal(b1-4)Glc
# How it was run: as §1
# [10] = biological target: Gal3S(b1-3)[Fuc(a1-4)]GlcNAc
# How it was run: as §1
# [11] = biological target: GlcNAc(b1-3)Gal(b1-4)GlcNAc(b1-3)Gal(b1-4)GlcNAc
# How it was run: as §1
# [12] = biological target: Kdn(a2-3)Gal(b1-4)GlcNAc
# How it was run: as §1
# [13] = biological target: Man(a1-2)Man(a1-3)[Man(a1-2)Man(a1-6)]Man
# How it was run: as §1
# [14] = biological target: Man(a1-2)Man(a1-3)[Man(a1-2)Man(a1-6)]Man(a1-6)[Man(a1-2)Man(a1-2)Man(a1-3)]Man
# How it was run: as §1
# [15] = biological target: Man(a1-2)Man(a1-3)[Man(a1-2)Man(a1-6)]Man(a1-6)[Man(a1-2)Man(a1-2)Man(a1-3)]Man(b1-4)GlcNAc(b1-4)GlcNAc
# How it was run: as §1
# [16] = biological target: Man(a1-2)Man(a1-3)[Man(a1-6)]Man(a1-6)[Man(a1-2)Man(a1-3)]Man(b1-4)GlcNAc(b1-4)GlcNAc
# How it was run: as §1
# [17] = biological target: Man(a1-2)Man(a1-6)[Man(a1-3)]Man(a1-6)[Man(a1-2)Man(a1-2)Man(a1-3)]Man
# How it was run: as §1
# [18] = biological target: Man(a1-3)[Man(a1-6)]Man(a1-6)[Man(a1-2)Man(a1-3)]Man(b1-4)GlcNAc(b1-4)GlcNAc
# How it was run: as §1
# [19] = biological target: Neu5Ac(a2-3)Gal(b1-4)GlcNAc(b1-3)Gal(b1-4)[Fuc(a1-3)]GlcNAc
# How it was run: as §1
# [20] = biological target: Neu5Gc(b2-6)Gal(b1-4)GlcNAc
# How it was run: as §1
binder,measurement,setting,value
Surfactant Protein D (Human); Neck + Carbohydrate Recognition Domain (NCRD) (Homo sapiens) (protein) MLLFLLSALVLLTQPLGYLEAEMKTYSHRTMPSACTLVMCSSVESGLPGRDRDGREGPRGEKGDPGLPGAAGQAGMPGQAGPVGPKGDNGSVGEPGPKGDTGPSGPPGPPGVPGPAGREGALGKQGNIGPQGKPGPKGEAGPKGEVGAPGMQGSAGARGLAGPKGERGVPGERGVPGNTGAAGSAGAMGPQGSPGARGPPGLKGDKGIPGDKGAKGESGLPDVASLRQQVEALQGQVQHLQAAFSQYKKVELFPNGQSVGEKIFKTAQFVKPFTEAQLLCTQAGGQLASPRSAAENAALQQLVVAKNEAAFLSMTDSKTEGKFTYPTGESLVYSNWAPGEPNDDGGSEDCVEIFTNGKWNDAACGEKRLVVCEF,glycan array binding signal (z-score),[1],-0.236
same,glycan array binding signal (z-score),[2],-0.397
same,glycan array binding signal (z-score),[3],-0.207
same,glycan array binding signal (z-score),[4],-0.016
same,glycan array binding signal (z-score),[5],-0.163
same,glycan array binding signal (z-score),[6],-0.274
same,glycan array binding signal (z-score),[7],-0.279
same,glycan array binding signal (z-score),[8],-0.214
same,glycan array binding signal (z-score),[9],-0.341
same,glycan array binding signal (z-score),[10],0.046
same,glycan array binding signal (z-score),[11],-0.173
same,glycan array binding signal (z-score),[12],-0.194
same,glycan array binding signal (z-score),[13],9.14
same,glycan array binding signal (z-score),[14],6.17
same,glycan array binding signal (z-score),[15],-0.269
same,glycan array binding signal (z-score),[16],9.15
same,glycan array binding signal (z-score),[17],2.79
same,glycan array binding signal (z-score),[18],6.5
same,glycan array binding signal (z-score),[19],-0.226
same,glycan array binding signal (z-score),[20],-0.326
